Experimental data taken from PubChem BioAssay AID647 (Vanderbilt High Throughput Screening Facility, 2007).
Screen size: about 2,200 compounds; about 1,400 (64%) were called active. The set was probably picked from earlier hits. A selection follows. A number with no mark means an inactive call.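 Rule for the calls: active = luminescence in either replicate above plate mean of wells with a partly effective reference agonist dose plus 3 SD; inactive = the rest.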

Assay: isoproterenol-driven CRE-luciferase response modulation in HEK293 cells, confirmation, counter-screen for D1 allosteric modulator project, cell-based, secondary assay 2, luminescence (AID 647);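 note: isoproterenol raises cAMP through native beta-adrenoceptor Gs so signal bypasses D1; raw luminescence counts from the Envision reader with one value per duplicate well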
Conditions: isoproterenol EC30 counter-screen, at 10 µM, hits give high values

Row | Structure (SMILES) | luminescence
1 | CCCCc1c(O)nc2n(c1=O)CCS2 | 2460
2 | CN(C)c1nc(N)nc(CSc2nnnn2-c2cccc3ccccc23)n1 | 3420 (active)
3 | COc1ncnc2c1N=C1CC(C)(C)CC(N)=C1S2 | 2960
4 | CC(=O)Nc1cccc(Oc2cc(C#N)c(C#N)cc2N2CCOCC2)c1 | 4140 (active)
5 | O=C(NCc1ccccn1)c1ccc2nc(-c3ccco3)c(-c3ccco3)nc2c1 | 2550
6 | CCOC(=O)/C=c1\s/c(=C\c2ccccc2OC)c(=O)n1CC(=O)N1CCOCC1 | 3580 (active)
7 | CCSc1nc(C)nc2c1oc1ccccc12 | 3530 (active)
8 | O=c1cc(-c2ccccc2)nc(N2CCCCC2)[nH]1 | 3010
9 | Cc1ccc(C2CC(c3cccc(Br)c3)n3nc(N)nc3N2)cc1 (stereo not drawn) | 3660 (active)
10 | Cc1ccc(S(=O)(=O)c2c(N)n(C)c3nc4ccccc4nc23)cc1 | 3490 (active)
11 | c1ccc(COc2nsnc2N2CCOCC2)cc1 | 4500
12 | CCOC(=O)c1cc(C)sc1NC(=O)C1CCC1 | 4600 (active)
13 | N#CCCN1CCN(S(=O)(=O)c2ccc(S(=O)(=O)NC3CCCCC3)cc2)CC1 | 2440
14 | CCOc1ccc(-c2nnn(CC(=O)N3CCN(c4ccc(OC)cc4)CC3)n2)cc1OCC | 3110 (active)
15 | COC(=O)c1ccccc1NC(=O)C1CCN(S(=O)(=O)c2cc(OC)ccc2OC)CC1 | 3570 (active)
16 | CCCN1Cc2cccc(C(=O)NCc3ccccc3)c2C1=O | 3680 (active)
17 | COc1cc(-c2nn3c(-c4cccc(C)c4)nnc3s2)cc(OC)c1OC | 4430 (active)
18 | COc1ccc(-c2n[nH]c(C)c2-c2ccc(OC)c(OC)c2)c(O)c1 | 3290 (active)
19 | C=CCSc1nc2c(c(=O)[nH]1)C(C(C)C)C(C#N)=C(N)O2 (stereo not drawn) | 5180 (active)
20 | CCOC(=O)c1c(NC(=O)CSc2nnc(Cc3csc(N)n3)n2C)sc(C)c1C | 2440
21 | C#CCNc1nc(C(C)C)nc2c1nnn2Cc1ccccc1F | 3140 (active)
22 | c1coc(-c2nc3nc4ccccc4n3nc2-c2ccco2)c1 | 4380 (active)
23 | Nc1ccc(S(=O)(=O)NC(=O)c2ccccc2)cc1 | 2950
24 | COc1ccc(S(=O)(=O)Nc2ccc(S(=O)(=O)N3CCCCC3)cc2)cc1OC | 3220 (active)
25 | CC(C)n1c(C(O)c2ccccc2)nc2ccccc21 (stereo not drawn) | 2350
26 | CCc1cc(=O)oc2cc(OCC(=O)N3CCCc4ccccc43)ccc12 | 4550 (active)
27 | CCOc1cc(-c2noc(CCC(=O)N3CCOCC3)n2)ccc1OC | 2630

Row | Structure (SMILES) | luminescence
28 | Cc1cc(C)c2c(n1)nn1c(-n3ccnc3)cc(C)nc21 | 3020 (active)
29 | CC1(C)Cc2ccccc2-c2nc(CN3CCOCC3)[nH]c(=O)c21 | 3540 (active)
30 | c1ccc(-c2nnc3n2NC(c2ccc4c(c2)OCO4)S3)cc1 (stereo not drawn) | 3680 (active)
31 | CCc1ccc2oc(=O)cc(CN3CCCCC3C)c2c1 (stereo not drawn) | 3040 (active)
32 | CC(C)c1cc(C(=O)O)on1 | 2070
33 | CC(C)C1C2=C(CC(C)(C)CC2=O)ON1c1ccccc1 (stereo not drawn) | 3320
34 | CCOc1ccc2[nH]c(=O)c(C(c3nnnn3CCOC)N3CCOCC3)cc2c1 (stereo not drawn) | 2250
35 | CCOC(=O)c1c(NC(=O)CSc2nnc(CN3CCOCC3)n2C)sc2c1CCCC2 | 2880
36 | CCOc1cccc(-n2nnnc2-c2ccc(OC)cc2)c1 | 4040 (active)
37 | CCNc1nc(NCC)nc(N(C)n2cnnc2)n1 | 3650 (active)
38 | N#Cc1c(N)sc2c1CCN(C(=O)OCc1ccccc1)C2 | 5320 (active)
39 | N#Cc1nc(N)nc(N(c2ccccc2)c2ccccc2)n1 | 2880
40 | CC1CCN(c2oc(-c3ccccc3F)nc2C#N)CC1 | 3380 (active)
41 | FC(F)(F)c1cc(-c2ccco2)nc(N2CCOCC2)n1 | 4220 (active)
42 | CCSc1ncnc2c(C#N)c3n(c12)CCCCC3 | 6230 (active)
43 | COC(=O)Nc1ncc(CN2C(=O)c3ccccc3C2=O)s1 | 2570
44 | CCCn1c(=O)c2[nH]c(C3CCCC3)nc2n(CCC)c1=O | 3630 (active)
45 | Cc1ccc(C2CC(c3cccc(C)c3)n3nc(N)nc3N2)cc1 (stereo not drawn) | 2800
46 | CCCc1nc(-c2ccccc2O)n(-c2ccccc2)n1 | 3160 (active)
47 | CC1CCN(c2nc3c(c(=O)[nH]c(=O)n3C)n2CCCc2ccccc2)CC1 | 5160 (active)
48 | O=C(CSc1nnc2scc(-c3ccc(F)cc3)n12)NCc1ccco1 | 2580
49 | C/C(Cl)=C\Cn1c(Nc2cccc(C)c2)nc2c1c(=O)n(C)c(=O)n2C | 3460 (active)
50 | COc1ccc(Nc2cc(C)nc(-n3nc(C)cc3C)n2)cc1 | 3540 (active)
51 | COC(=O)[C@H](C(C)C)n1c(C)c(C(C)=O)c(C(C)=O)c1C | 2600
52 | COc1nc(NCc2ccc(Cl)cc2)nc(OC)n1 | 2930
53 | CCOc1ccc2c(c1)cc(CN(C(=O)CC)C1CCCCC1)c1nnnn12 | 3880 (active)
